Our source for the growth values is PubChem BioAssay (NCI).

Several values for one entry are separate records, joined by “and”; a condition that tells them apart may be missing. Equal entries are not always repeated. Compounds without any hit were thinned out: in the full panel of roughly 83,000, 20% have a hit.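 Note: values are percent growth. 100 is the growth of untreated cells, values between 100 and 0 indicate rising inhibition; between -100 and 0 indicates cell death.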 Activity calls are given as the source filed them. How the source made its calls: active means growth percent below 10; inactive means the rest.

Some test systems named below: T-47D breast; BT-549 breast; MDA-MB-435 melanoma; SW-620 colon; MCF7 breast; HCT-116 colon; HCC-2998 colon; KM12 colon.
Holding throughout (assay): NCI-60 one-dose screen, 48 h (100 = growth as untreated, 0 = no growth, -100 = all killed)
What all share (conditions): 10 µM unless noted

In the case of `Nc1nc2c(s1)CCc1cn(S(=O)(=O)c3ccccc3)cc1-2`, the growth was 81.6% (inactive) and 111% (inactive) in the assay on T-47D breast; 84% (inactive) and 109% (inactive) in the assay on BT-549 breast; 91.1% (inactive) and 107% (inactive) with MDA-MB-435 melanoma; 99.7% (inactive) and 99.3% (inactive) with SW-620 colon; 93.4% (inactive) and 94.3% (inactive) in the assay on MCF7 breast; 84.5% (inactive) and 100% (inactive) in the assay on HCT-116 colon. Besides, the growth is 111% (inactive) and 106% (inactive) in the assay with HCC-2998 colon; 94.6% (inactive) and 108% (inactive) in the assay with KM12 colon.
As for `CC/C=C\C/C=C\C[C@H](O)C/C=C1/C(=O)C=C[C@@H]1C/C=C\CCCC(=O)OC`, the growth in the assay with T-47D breast is 4.23% (active); in the assay with BT-549 breast, -14.9% (active); in the assay on MDA-MB-435 melanoma it was -16.4% (active); in the assay with SW-620 colon, -46.3% (active); with MCF7 breast, 2.32% (active); in the assay on HCT-116 colon it was -63.8% (active). Besides, the growth in the assay on HCC-2998 colon is -83.9% (active); in the assay with KM12 colon, -71.6% (active).
As for `C=C1C(=O)O[C@H]2[C@H]1CC/C(CNS(=O)(=O)c1ccc3ccccc3c1)=C\CC[C@@]1(C)O[C@@H]21`, the growth with T-47D breast is -67.4% (active); with BT-549 breast it was -9.57% (active); in the assay on MDA-MB-435 melanoma, 0.587% (active); in the assay with SW-620 colon, -29.8% (active); with MCF7 breast, -56.9% (active); in the assay with HCT-116 colon it was -87.2% (active). Further, the growth with HCC-2998 colon was -57.7% (active); with KM12 colon, 64.8% (inactive).
As for `Cn1cc(-c2csc(-c3cn(CCOC(N)=O)c4ccccc34)n2)c2cccnc21`, the growth was 45.8% (inactive) in the assay on T-47D breast; 79.5% (inactive) in the assay with BT-549 breast; 8.15% (active) in the assay on MDA-MB-435 melanoma; 67.9% (inactive) with SW-620 colon; 58.2% (inactive) in the assay on MCF7 breast; 86.5% (inactive) with HCT-116 colon. The results for the growth in the assay with HCC-2998 colon and in the assay on KM12 colon were 90.4% (inactive) and 67% (inactive), respectively.
As to `C=C(CNCCc1ccc(O)cc1)[C@@H]1CC[C@]2(CO)CC[C@]3(C)[C@H](CC[C@@H]4[C@@]5(C)CCC(NCCc6ccc(O)cc6)C(C)(C)[C@@H]5CC[C@]43C)[C@@H]12` (some centres not stated), the growth was -69.1% (active) in the assay with T-47D breast; -79.7% (active) in the assay with BT-549 breast; -89.9% (active) in the assay on MDA-MB-435 melanoma; -74.1% (active) with SW-620 colon; -74.3% (active) in the assay with MCF7 breast; -92% (active) in the assay with HCT-116 colon. Also, the figures for the growth in the assay on HCC-2998 colon and with KM12 colon were -91.3% (active) and -77.4% (active), respectively.
As for `O=C(Nc1ccc2ccccc2c1)c1cc2ccccc2cc1O`, the growth with T-47D breast was 83.3% (inactive); in the assay on BT-549 breast it was 81.5% (inactive); in the assay with MDA-MB-435 melanoma it was 103% (inactive); in the assay with SW-620 colon it was 103% (inactive); in the assay on MCF7 breast, 65.9% (inactive); with HCT-116 colon, 92.3% (inactive). Further, the values for the growth in the assay on HCC-2998 colon and in the assay on KM12 colon were 107% (inactive) and -36.8% (active), respectively.
On to `COc1cc(-c2nc(SCCC(C)C)nc(Nc3ccc(F)cc3)c2C#N)cc(OC)c1OC`, for which the growth is 65.7% (inactive) in the assay on T-47D breast; 74.9% (inactive) in the assay on BT-549 breast; 79.4% (inactive) in the assay on MDA-MB-435 melanoma; 80.1% (inactive) in the assay with SW-620 colon; 87% (inactive) with MCF7 breast; 22% (inactive) in the assay with HCT-116 colon. For the same compound, the growth with HCC-2998 colon was 102% (inactive); in the assay on KM12 colon, 78.6% (inactive).
Turning to `COc1nc(=O)n(C2C=CC(=O)O2)cc1F` (configuration not stated), the growth with T-47D breast was 41.7% (inactive); in the assay on BT-549 breast it was 81.2% (inactive); with MDA-MB-435 melanoma, 79% (inactive); in the assay on SW-620 colon, 46.3% (inactive); in the assay with MCF7 breast it was 31.9% (inactive); with HCT-116 colon, 34.3% (inactive). Moreover, the growth in the assay with HCC-2998 colon is 133% (inactive); with KM12 colon, 103% (inactive).
As for `CC(C)=CCc1cc(O)c(O)c2oc3cc(O)cc(O)c3c(=O)c12`, the growth is 69.5% (inactive) with T-47D breast; 75.1% (inactive) with BT-549 breast; 61.1% (inactive) with MDA-MB-435 melanoma; 61.9% (inactive) in the assay with SW-620 colon; 91.6% (inactive) in the assay on MCF7 breast; 43.1% (inactive) in the assay on HCT-116 colon. The growth is 104% (inactive) in the assay with HCC-2998 colon and 59.8% (inactive) in the assay with KM12 colon.
In the case of `O=Nc1ccc(NO)c2ccccc12`, the growth was 96.9% (inactive) and 65.8% (inactive) in the assay on T-47D breast; 83.3% (inactive) and 87.8% (inactive) with BT-549 breast; 107% (inactive) and -57.8% (active) with MDA-MB-435 melanoma; 86% (inactive) and 52.3% (inactive) with SW-620 colon; 91.5% (inactive) and 64.5% (inactive) in the assay with MCF7 breast; 95% (inactive) and 39.1% (inactive) with HCT-116 colon. The growth in the assay with HCC-2998 colon was 120% (inactive) and 108% (inactive); in the assay with KM12 colon, 104% (inactive) and 76.4% (inactive).
Take `O=C(CCN1CCOCC1)Nc1cccc(-n2cc(-c3ccncc3)c(-c3ccc(Cl)c(O)c3)n2)c1`: the growth in the assay with T-47D breast is 38.3% (inactive); with BT-549 breast, 11.6% (inactive); with MDA-MB-435 melanoma, -64.1% (active); with SW-620 colon, 23.4% (inactive); in the assay with MCF7 breast, 11.4% (inactive); in the assay with HCT-116 colon it was 21.1% (inactive). The growth was 66.9% (inactive) with HCC-2998 colon and 23.7% (inactive) in the assay with KM12 colon.
Turning to `O=C1/C(=C/c2ccc(F)c(F)c2)CN(C(=O)C(Cl)Cl)C/C1=C\c1ccc(F)c(F)c1`, the growth is -46.2% (active) in the assay with T-47D breast; -98% (active) with BT-549 breast; -94.8% (active) in the assay with MDA-MB-435 melanoma; -67.6% (active) in the assay on SW-620 colon; -55.2% (active) in the assay on MCF7 breast; -98.9% (active) in the assay with HCT-116 colon. Besides, the growth was -83.4% (active) with HCC-2998 colon and -89.2% (active) in the assay with KM12 colon.
On to `Nc1nc(N)c2c(n1)NC(c1ccc(Cl)cc1)CC(c1cccc(Nc3ccncc3)c1)=N2` (configuration not stated), for which the growth in the assay with T-47D breast was 77.6% (inactive); in the assay with BT-549 breast, 110% (inactive); in the assay with MDA-MB-435 melanoma, 42.7% (inactive); in the assay with SW-620 colon, 30% (inactive); in the assay with MCF7 breast, 49.4% (inactive); in the assay on HCT-116 colon it was 21.9% (inactive). Moreover, the values for the growth in the assay with HCC-2998 colon and in the assay on KM12 colon were 72.1% (inactive) and 63.7% (inactive), respectively.
Consider `COc1ccc(-c2[nH]c3ccccc3c2-c2ccc(OC)cc2)cc1`, for which the growth with T-47D breast is 41.1% (inactive); in the assay on BT-549 breast, 90.9% (inactive); with MDA-MB-435 melanoma, -33.1% (active); in the assay with SW-620 colon it was 37.1% (inactive); in the assay on MCF7 breast it was 16.2% (inactive); with HCT-116 colon, 24.4% (inactive). In addition, the growth in the assay on HCC-2998 colon is 32.3% (inactive); in the assay with KM12 colon, 16.6% (inactive).
